Test results as given in PubChem BioAssay (NCATS).
Records with an inconclusive call do not appear. Calls of active or inactive are those of the source. Calls come from the whole dose curve; as a rule, active = well fitted cell-killing curve with a large enough effect; inconclusive = small, poorly fitted or top-dose-only effect, or effect the other way; inactive = no such curve, though single readings can be large or run the other way.

Assay: Quantitative High-Throughput drug screen in 47 multiple myeloma cell lines against the NCATS MIPE library collection: AMO1_DSMZ cell viability assay (AID 1918927; note: nearly all actives have a fitted effect of over 30% in size)
Settings: AMO1 myeloma cells viability, CellTiter-Glo ATP luminescence, 48 h; series mostly up to 45.8 µM
Source text: PI: Beverly A. Mock Ph.D.
Laboratory of Cancer Biology and Genetics,
Center for Cancer Research, National Cancer Institute,
National Institute of Health, Bethesda, Maryland
Drug resistance and disease progression are common in multiple myeloma (MM) patients, underscoring the need for new therapeutic combinations. […] We hypothesized that effective combinations would reduce MYC expression and enhance p16 activity. […] These preclinical data identify potentially useful drug combinations for evaluation in drug-resistant MM and reveal potential mechanisms of combined drug sensitivity.
Described herein is the primary MIPE qHTS used to cherrypick compounds. Validated compounds were then further tested for potential synergistic activiy.
[1] Peat TJ, Gaikwad SM, Dubois W, Gyabaah-Kessie N, Zhang S, Gorjifard S, Phyo Z, Andres M, Hughitt VK, Simpson RM, Miller MA, Girvin AT, Taylor A, Williams D, D'Antonio N, Zhang Y, Rajagopalan A, Flietner E, Wilson K, Zhang X, Shinn P, Klumpp-Thomas C, McKnight C, Itkin Z, Chen L, Kazandijian D, Zhang J, Michalowski AM, Simmons JK, Keats J, Thomas CJ, Mock BA. Drug combinations identified by high-throughput screening promote cell cycle transition and upregulate Smad pathways in myeloma. Cancer Lett. 2023 Aug 1;568:216284. doi: 10.1016/j.canlet.2023.216284. Epub 2023 Jun 24. PMID: 37356470; PMCID: PMC10408729.
SEQUENCE No. (e.g., 1, 2, 3, etc.); […] (e.g., Cells, Incubation, Reagent, etc.); VALUE and DESCRIPTION.
1; Cells; 5 uL; white, solid bottom 1536-well Greiner assay plate.
2; Compounds; 23 nL; Kalypsis pin tool (Wako USA) equipped with a 1536-well pin head to transfer to the assay plates.
3; Incubation; 48 hours; 37C incubation.
4; Reagent;5uL; CellTiter Glo (Promega).
5; Detector; 425V; Luminescence; Viewlux PerkinElmer.
NOTES (numbers refer to Sequence numbers above)
1. The cell-based screening methods employed in this study were like those previously published. Briefly, the corresponding myeloma cell lines were screened in 1,536-well plates with 500 cells, 5-uL per well for inhibition of cell viability (assessed by measuring ATP levels with CellTiterGlo).
2. NCATS MIPE 4.0 library of approved and investigational drugs were added using the Kalypsis pin tool. Wells treated with DMSO only for 100% viability and media only wells for 0% viability were used as controls.
3. The assay plates were covered and incubated for 48 hours in a 37C, 5% CO2 incubator with controlled humidity.
4. After 48 hours, CellTilter-GloTM luminescent substrate mix (Promega) reagent was added to the assay plate and plates we incubated for 5 min at room temperature.
5. Signal was measured as median relative luminescence units on a ViewLux (PerkinElmer) multiplate reader.
[1] Heske CM, Davis MI, Baumgart JT, Wilson K, Gormally MV, Chen L, Zhang X, Ceribelli M, Duveau DY, Guha R, Ferrer M, Arnaldez FI, Ji J, Tran HL, Zhang Y, Mendoza A, Helman LJ, Thomas CJ. Matrix Screen Identifies Synergistic Combination of PARP Inhibitors and Nicotinamide Phosphoribosyltransferase (NAMPT) Inhibitors in Ewing Sarcoma. Clin Cancer Res. 2017 Dec 1;23(23):7301-7311. doi: 10.1158/1078-0432.CCR-17-1121. Epub 2017 Sep 12. PMID: 28899971; PMCID: PMC6636827.
Potency is the fitted concentration of half-maximal effect.

SMILES | Potency
O=C1CCCC2=C1C(c1[nH]ncc1Cl)N=C(Nc1nc3ccccc3o1)N2 (stereo not given) | inactive
CCn1cc(C(=O)O)c(=O)c2cc(F)c(N3CCNC(C)C3)c(F)c21 (stereo not given) | inactive
CCc1ccc(CCOc2ccc(CC3SC(=O)NC3=O)cc2)nc1 (stereo not given) | inactive
Oc1cccc(-c2nc(N3CCOCC3)c3oc4ncccc4c3n2)c1 | 0.171 µM (active)
COc1ccc(C2=N[C@H](c3ccc(Cl)cc3)[C@H](c3ccc(Cl)cc3)N2C(=O)N2CCNC(=O)C2)c(OC(C)C)c1 | 1.66 µM (active)
CS(=O)(=O)c1cccc(CNc2nc(Nc3ccc4c(c3)CCC(=O)N4)ncc2C(F)(F)F)c1 | 9.35 µM (active)
CCN(CC)CCCC(C)Nc1ccnc2cc(Cl)ccc12 (stereo not given) | 0.187 µM (active)
Cc1cnc(NC(=O)C2=C(O)c3ccccc3S(=O)(=O)N2C)s1 | inactive
O=C1CCc2cc(OCCCCc3nnnn3C3CCCCC3)ccc2N1 | inactive
Cc1cc(-c2ccc(CC(=O)Nc3ccc(-c4cccnc4)cc3)cc2)ccn1 | 18.7 µM (active)
Cc1c(CCOc2ccc(C(=O)O)cc2)c2cc(Cl)ccc2n1C(c1ccccc1)c1ccccc1 | inactive
OC(CN1CCC(Cc2ccc(F)cc2)CC1)c1ccc(Cl)cc1 (stereo not given) | inactive
CN(C)c1ccc(Nc2nc(N)n(C(=O)c3c(F)cccc3F)n2)cc1 | 4.69 µM (active)
Clc1ccc(Nc2nnc(Cc3ccncc3)c3ccccc23)cc1 | inactive
O=NN(CCCl)C(=O)NCCCl | inactive
O=C(Nc1nc2ccccc2n1CCN1CCOCC1)c1cccc([N+](=O)[O-])c1 | 4.18 µM (active)
O=c1ncn2nc(Sc3ccc(F)cc3F)ccc2c1-c1c(Cl)cccc1Cl | 18.7 µM (active)
CC(C[N+](C)(C)C)OC(N)=O (stereo not given) | inactive
COc1ccccc1[C@H](c1cccc2ccccc12)[C@@](C)(C#N)C(=O)N1CCC(c2cccc(C(F)(F)F)c2)CC1 | 2.64 µM (active)
CN(C)C(=O)c1ccc(S(=O)(=O)c2ccc(NC(=O)[C@@](C)(O)C(F)(F)F)c(Cl)c2)cc1 | 14.8 µM (active)

SMILES | Potency
CCC(C)(C)C(=O)O[C@H]1C[C@@H](C)C=C2C=C[C@H](C)[C@H](CC[C@@H]3C[C@@H](O)CC(=O)O3)[C@H]21 | 18.7 µM (active)
CCCCCCCc1ccc(CCc2cccc(O)c2C(=O)O)cc1 | inactive
COc1ccc([C@@H]2CC(=O)c3c(O)cc(O[C@@H]4O[C@H](CO[C@@H]5O[C@@H](C)[C@H](O)[C@@H](O)[C@@H]5O)[C@@H](O)[C@H](O)[C@@H]4O)cc3O2)cc1O | inactive
Cc1ccccc1C(C(=O)NC1CCCC1)N(C(=O)Cn1cnc2ccccc21)c1cccc(F)c1 (stereo not given) | 0.0264 µM (active)
Cc1cc2c(F)c(Oc3ncnn4cc(OC[C@@H](C)O)c(C)c34)ccc2[nH]1 | 4.69 µM (active)
Nc1nc2[nH]cc(CCc3ccc(C(=O)N[C@@H](CCC(=O)O)C(=O)O)cc3)c2c(=O)[nH]1 | 0.526 µM (active)
CN1CCN(CCCN2c3ccccc3Sc3ccc(C(F)(F)F)cc32)CC1 | inactive
CCCn1c(=O)c2[nH]c(C34CC5CC3C[C@@H](C5)C4)nc2n(CCC)c1=O | 0.0264 µM (active)
COc1ccc(-c2c(-c3ccc(O)cc3O)n[nH]c2C)cc1 | 42.9 µM (active)
C#Cc1cccc(Nc2ncnc3cc(OCCOC)c(OCCOC)cc23)c1 | 1.05 µM (active)
Clc1cccc(Cl)c1NC1=NCCN1 | inactive
CC1(C)SCCN(S(=O)(=O)c2ccc(OCC#CCO)cc2)[C@@H]1C(=O)NO | 2.64 µM (active)
COc1ccc(CC2=NN3C([C@@H](CCc4ccccc4)[C@@H](C)O)=NC(C)C3C(=O)N2)cc1OC (stereo not given in full) | inactive
CCOC(=O)N[C@@H]1CC[C@@H]2[C@@H](C1)C[C@H]1C(=O)O[C@H](C)[C@H]1[C@@H]2C=Cc1ccc(-c2cccc(F)c2)cn1 | 18.7 µM (active)
Cc1cccc(-c2nn(C(=S)Nc3ccccc3)cc2-c2ccnc3ccccc23)n1 | inactive
CC[C@@H](C)[C@H](NC(=O)[C@H](CC1CCCCC1)NC(=O)c1ccno1)C(=O)N1CCC2(CCc3ccccc32)CC1 | inactive
CCn1c(-c2nonc2N)nc2cnc(Oc3cccc(NC(=O)c4ccc(OCCN5CCOCC5)cc4)c3)cc21 | 5.9 µM (active)
Cc1cnc(Nc2ccc(OCCN3CCCC3)cc2)nc1Nc1cccc(S(=O)(=O)NC(C)(C)C)c1 | 0.418 µM (active)
CCN(CC)CCCC(C)Nc1nc(C)cc(Nc2ccc3nc(C)cc(N)c3c2)n1 (stereo not given) | inactive
Cc1ccccc1C(OCCN(C)C)c1ccccc1 (stereo not given) | inactive
